# Screens from PubChem BioAssay.
# This is a sample that favours compounds with a hit; in the whole collection about 3.1% have one here.
# PAX8 reporter: PAX8 transcriptional activity inhibition | 360,000 compounds, 1.2% hits | inhibition, % at 12.6 µM | RMG-I TPO-luciferase reporter, SteadyGlo, 24 h;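 active = mean replicate inhibition at least 60% with every replicate also reaching 60%; inconclusive = only one of the two criteria is met; inactive = mean below 60% and not all replicates reaching 60%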;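 also: luciferase light reporting Pax8 driven TPO promoter activity; plate controls were median of neutral control wells for no effect and mitoxantrone controls for full effect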
# EWS-Fli inh: blocks EWS/Fli oncoprotein-driven transcription | A673 NR0B1-luciferase reporter, viability-normalised | inhibition, % at 12.6 µM | 350,000 compounds, 0.67% hits;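 active = mean inhibition of at least 50% after viability correction, with every replicate also passing that limit; inconclusive = mean reaches 50% but only one of two replicates passes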;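 also: firefly luciferase signal divided by Alamar Blue viability fluorescence both relative to DMSO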
# TROY NFkB inh: TROY signaling inhibition; Q293 LMP1-TROYcd NF-kB luciferase reporter, 4 h; inhibition, % at 10 µM; 360,000 compounds, 0.98% hits; AID 1347056;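 active = compounds whose plate-normalised and pattern-corrected inhibition of the luciferase reporter signal at the single screening dose is 50% or more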
# LMP1 NFkB inh: Epstein-Barr LMP1 NF-kappaB reporter inhibition. LMP1-induced NF-kappaB luciferase reporter cells, luminescence. inhibition, % at 12.5 µM. 350,000 compounds, 0.69% hits; in the data active = inhibition above about 41%; inconclusive = no clear call, values can overlap the other calls;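 also: 0% = neutral control wells and 100% = reference inhibitor control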
# TWEAK Fn14 block: blocks TWEAK-Fn14 interaction in a reporter cell assay | inhibition, % at 10 µM | 360,000 compounds, 2% hits | TWEAK-stimulated Fn14 reporter cells, luciferase luminescence, 8 h; in the data active = inhibition above about 50%
# LGR2 inh: inhibitors of bursicon-induced Drosophila LGR2 receptor cAMP signaling. HEK293 LGR2, CRE-luciferase, bursicon-stimulated, 4 h. inhibition, % at 9.99 µM. 380,000 compounds, 0.35% hits;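 active = drop in luminescence signal, shown as inhibition above about 50% in the replicate tests, limit read from the data, passing the limit was not always enough; inconclusive = probably only some replicates passing the limit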;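 also: agonist challenge used bursicon conditioned medium at about half maximal strength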
# DNA binding: small molecule DNA binding by fluorescence polarization; shares compounds with EWS-Fli inh; salmon sperm DNA acridine orange fluorescence polarization; AC35, µM (doses to about 68 µM), inactives show top-dose activity change, negative = DNA binding; 640 compounds, 2% hits;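 active = fitted curve reaches a 35% signal fall AC35 below twice the sample's top valid tested dose, actives reach about 48 µM in these data; inactive = the rest, including activity in the rising direction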;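 also: lower polarization ratio signals compound binding to DNA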
# * = called active by the depositor; ? = inconclusive; . = not tested or not shown.
SMILES,PAX8 reporter,EWS-Fli inh,TROY NFkB inh,LMP1 NFkB inh,TWEAK Fn14 block,LGR2 inh,DNA binding
O=C(O)C1C=CC(C(=O)O)c2ccccc21 (stereo not drawn),93*,-10,1,-15,3,13,.
O=S(=O)(c1ccc(F)cc1)N1C[C@H]2[C@@H](c3ccccc31)[C@H](CO)N2Cc1ccccc1Cl,109*,60*,.,.,.,1,-5%
Cc1ccc(N2C(=O)c3cccc4c(N)ccc(c34)C2=O)c2cccnc12,?,60*,-2,-13,26,-1,-6%
C[C@H]1CCCCO[C@H](CN(C)Cc2ccc(C(F)(F)F)cc2)[C@@H](C)CN([C@@H](C)CO)C(=O)c2cc(NC(=O)Nc3ccccc3)ccc2O1,60,65*,.,.,.,13,-9%
Cc1ccccc1N=Nc1c(O)n(C)c2ccccc12,47,60*,28,0,-15,-2,-17%
O=C(CCCN1C(=O)S/C(=C\c2ccccc2)C1=O)NNC(=O)c1ccccc1O,57,74*,24,?,35,-23,13%
Cc1cccc(CN2C(=O)/C(=C\c3ccc(C(=O)NCCCN4CCN(C)CC4)cc3)Oc3ccccc32)c1,?,65*,-11,-1,-173,9,-13%
CCCc1cn(CC[C@@H]2CC[C@@H](NC(=O)Nc3ccccc3F)[C@H](CO)O2)nn1,9,4,.,.,.,0,.
COc1ccc(NC(=O)Nc2ccc3c(c2)C(=O)N([C@H](C)CO)C[C@@H](C)[C@@H](CN(C)Cc2ccc(C(F)(F)F)cc2)OCCCC[C@@H](C)O3)cc1,44,4,.,.,.,15,.
O=C(NCc1ccccc1F)C1CCCN(C(=O)Nc2ccc(F)cc2)C1 (stereo not drawn),-5,.,20,-11,-11,2,.
CC(C)(C)c1ccc(/C=N/Nc2ccc(C(=O)O)cc2)cc1,53,67*,59*,32,93*,58*,7%
Cc1cccc(/C=C(\c2nc3ccccc3[nH]2)S(=O)(=O)c2ccccc2)c1,106*,71*,10,10,75*,?,4%
C[C@H](CO)N1C[C@H](C)[C@H](CN(C)Cc2ccc(Oc3ccccc3)cc2)Oc2ccc(NC(=O)Cn3cnnn3)cc2CC1=O,12,54*,.,.,.,-1,-1%
COc1ccccc1CNc1ncc(-c2ccc(F)cc2)n1C,1,-4,-3,3,20,-9,.
C[C@@H]1CN([C@H](C)CO)C(=O)c2cc(NC(=O)c3ccccc3)ccc2O[C@@H](C)CCCCO[C@H]1CN(C)C(=O)Nc1cccc2ccccc12,37,69*,.,.,.,27,-8%
O=c1c(Cc2ccc(Cl)cc2)c(O)ccn1Cc1cccc(Cl)c1,.,.,44,-4,-20,.,.
CC(C)NC(=O)N(C)C[C@H]1Oc2ccc(NS(=O)(=O)c3ccc(Cl)cc3)cc2C(=O)N([C@H](C)CO)C[C@@H]1C,-6,1,.,.,.,18,.
CC(=O)c1ccc(NC(=O)c2noc3c2CCC3)cc1,46,60*,54*,65*,94*,64*,-6%
CCC(=O)N1CC(=O)N2[C@H](CO)[C@H](c3ccc(-c4ccccc4F)cc3)[C@H]2C1,.,1,.,.,.,10,.
C[C@@H]1CN([C@@H](C)CO)C(=O)c2cc(C#Cc3ccccn3)cnc2O[C@H]1CN(C)C(=O)c1ccccn1,.,0,.,.,.,-20,.
Cc1noc(C)c1S(=O)(=O)N(C)C[C@H]1OCCCC[C@H](C)Oc2ccc(NC(=O)Nc3cccc4ccccc34)cc2C(=O)N([C@H](C)CO)C[C@@H]1C,5,-2,.,.,.,22,.
O=C(NCC1CC1)[C@@H]1[C@@H](CO)[C@@H]2Cn3c(ccc(-c4ccccc4F)c3=O)[C@H]1N2Cc1cccnc1,.,2,.,.,.,5,.
COc1ccc2c3c(n(C)c2c1)[C@H](CO)N(C(=O)CN(C)C)CC31CCN(C(=O)C2CCC2)CC1,.,13,.,.,.,-9,.
Cc1ccc(C(C(=O)NCc2ccco2)N(C(=O)CNC(=O)c2cccs2)c2c(C)cc(C)cc2C)cc1 (stereo not drawn),.,55*,0,-47,-18,7,8%
N/C(=N\NC(=O)Nc1ccccc1)c1ccccn1,-185,-103,-24,.,19,-37,.
COc1ccc(C(CCNCc2ccc(OC(C)C)cc2)C(C)C)cc1 (stereo not drawn),0,70*,-21,.,-6,15,-9%
COc1cc(-c2cnc3c(NC=O)cc(-c4cccc(NC(C)=O)c4)cn23)cc(OC)c1OC,105*,62*,25,.,60*,-19,-10%
